# Whole data set: some 140,000 sequences, median “enrichment ratio after two sorts for PhoP signalling” near 0, cut for the highest 2% near 11. The list comes from a sample in which the highest values are over-represented; it also holds similar and randomly drawn sequences.
# B1: PhoQ; a variant is named by its letters at X, in order, P23837 (parent)
# chain: MKKLLRLFFPLSLRVRFLLATAAVVLVLSLAYGMVALIGYSVSFDKTTFRLLRGESNLFYTLAKWENNKLHVELPENIDKQSPTMTLIYDENGQLLWAQRDVPWLMKMIQPDWLKSNGFHEIEADVNDTSLLLSGDHSIQQQLQEVREDDDDAEMTHSVAVNVYPATSRMPKLTIVVVDTIPVELKSSYMVWSWFIYVLSANLLLVIPLLWVAAWWSLRPIEALAKEVRELEEHNRELLNPATTRELTSLVRNLNRLLKSERERYDKYRTTLTDLTHSLKTPLXXLQXXLRSLRSEKMSVSDAEPVMLEQISRISQQIGYYLHRASMRGGTLLSRELHPVAPLLDNLTSALNKVYQRKGVNISLDISPEISFVGEQNDFVEVMGNVLDNACKYCLEFVEISARQTDEHLYIVVEDDGPGIPLSKREVIFDRGQRVDTLRPGQGVGLAVAREITEQYEGKIVAGESMLGGARMEVIFGRQHSAPKDE
# Variants of: B1
# Test: enrichment ratio after two sorts for PhoP signalling (ratio (wild type AVST 3.29)); higher = more functional
# Conditions: with PhoP (E. coli)
row,Variant,enrichment ratio
1,LQWA,≤ 0.25
2,TAME,15.7
3,KAME,≤ 0.25
4,NAMY,≤ 0.25
5,KAMY,≤ 0.25
6,TAIE,≤ 0.25
7,TAMY,17.4
8,RLHS,≤ 0.25
9,THTF,0.991
10,SFPM,≤ 0.25
11,RSPG,≤ 0.25
12,NAHL,≤ 0.25
13,KSHL,≤ 0.25
14,QAHL,16.7
15,QSHL,13.5
16,IAHL,≤ 0.25
17,QTHL,4.03
18,THHL,2.02
19,TAHL,17.4
20,YAHL,≤ 0.25
21,KAHL,≤ 0.25
22,QGHL,18.3
23,FFHL,≤ 0.25
24,KINI,≤ 0.25
25,SEPT,≤ 0.25
26,NNGF,≤ 0.25

row,Variant,enrichment ratio
1,LQLD,≤ 0.25
2,NKMF,≤ 0.25
3,QAQF,≤ 0.25
4,NQNF,≤ 0.25
5,QQNF,16.3
6,QAHF,15.5
7,QANF,21
8,QDHM,≤ 0.25
9,YAHM,≤ 0.25
10,KANF,≤ 0.25
11,QAHM,22.3
12,NANF,≤ 0.25
13,QAHK,≤ 0.25
14,QLNF,≤ 0.25
15,HNRG,≤ 0.25
16,WPAL,≤ 0.25
17,GSVC,≤ 0.25
18,LGSN,≤ 0.25
19,MHVR,≤ 0.25
20,WLSV,≤ 0.25
21,WRAR,≤ 0.25
22,KRNR,≤ 0.25
23,ECFS,≤ 0.25
24,ANNF,12.9
25,CTNF,≤ 0.25
26,STNF,12.6

row,Variant,enrichment ratio
1,SCNF,14.3
2,YTNF,≤ 0.25
3,AHNF,9.49
4,AINF,1.66
5,GTNF,≤ 0.25
6,KYNF,≤ 0.25
7,SLNF,1.82
8,ATNF,20.9
9,TTNF,6.07
10,PREH,≤ 0.25
11,GASC,≤ 0.25
12,FFHE,≤ 0.25
13,DQPT,≤ 0.25
14,LMDV,≤ 0.25
15,FSAH,0.363
16,SQND,≤ 0.25
17,IRPQ,≤ 0.25
18,YYNE,≤ 0.25
19,GEVA,≤ 0.25
20,GEYY,≤ 0.25
21,GEVG,8.67
22,GEVM,13.6
23,GEVY,15.9
24,GEGM,≤ 0.25
25,ISQH,≤ 0.25
26,HWRW,≤ 0.25

row,Variant,enrichment ratio
1,LGRG,≤ 0.25
2,HLTF,≤ 0.25
3,GIAM,33.4
4,LNAM,≤ 0.25
5,MNAM,1.4
6,NNAM,≤ 0.25
7,TNAM,15.7
8,GMAM,24.3
9,GNAM,35.8
10,GMTM,≤ 0.25
11,TNCK,≤ 0.25
12,GIMD,≤ 0.25
13,GIRM,≤ 0.25
14,GMGM,≤ 0.25
15,RPAK,≤ 0.25
16,YHSF,≤ 0.25
17,QLDG,≤ 0.25
18,PCCG,≤ 0.25
19,DCDI,≤ 0.25
20,YLVR,≤ 0.25
21,QLDF,≤ 0.25
22,IHCL,≤ 0.25
23,FHCR,≤ 0.25
24,VVAM,≤ 0.25
25,LQPE,≤ 0.25
26,YRAY,≤ 0.25

row,Variant,enrichment ratio
1,SGLT,12.3
2,SGNT,≤ 0.25
3,SGDN,≤ 0.25
4,SGLI,16.2
5,SGLA,8.41
6,SGDK,≤ 0.25
7,KDVP,≤ 0.25
8,RAKD,≤ 0.25
9,WISW,≤ 0.25
10,TISI,16.9
11,AISW,11.4
12,TKSI,14.9
13,AQSI,18.6
14,ARSI,≤ 0.25
15,TISR,6.92
16,ADSW,≤ 0.25
17,AQRK,≤ 0.25
18,TISK,3.65
19,HKSI,≤ 0.25
20,KKSI,≤ 0.25
21,SLDN,≤ 0.25
22,QVPH,≤ 0.25
23,WSQP,≤ 0.25
24,DYLR,≤ 0.25
25,WNLT,≤ 0.25
26,RHIF,≤ 0.25

row,Variant,enrichment ratio
1,HCDL,≤ 0.25
2,AHSI,≤ 0.25
3,AKDH,≤ 0.25
4,ADSI,≤ 0.25
5,AKSI,22.7
6,WISI,≤ 0.25
7,AISI,22
8,ENLY,≤ 0.25
9,RIVL,≤ 0.25
10,YQAH,≤ 0.25
11,TFMT,≤ 0.25
12,GILI,8.37
13,HGCS,≤ 0.25
14,GNLI,15.8
15,GVLI,15.6
16,NVLI,≤ 0.25
17,GVLA,4.95
18,HYLI,≤ 0.25
19,HGCK,≤ 0.25
20,HGLI,13.3
21,HGCI,17.9
22,LNLI,≤ 0.25
23,HGDK,≤ 0.25
24,LTRF,≤ 0.25
25,QPSN,≤ 0.25
26,PTQL,≤ 0.25

row,Variant,enrichment ratio
1,YSHY,≤ 0.25
2,CNLI,12.7
3,WGLT,≤ 0.25
4,CFLI,≤ 0.25
5,QGDK,≤ 0.25
6,WGLI,13.6
7,RGLI,≤ 0.25
8,CNHF,≤ 0.25
9,NGLI,2.73
10,WGLA,≤ 0.25
11,TGLI,12.2
12,QGLI,13.3
13,FFLI,≤ 0.25
14,VTWM,≤ 0.25
15,QDLV,≤ 0.25
16,WQPN,≤ 0.25
17,FGKS,≤ 0.25
18,TKLI,13
19,MGDK,≤ 0.25
20,NILI,0.917
21,MGLI,14.4
22,GGLI,11.9
23,YHLI,≤ 0.25
24,AKLI,4.91
25,MKLI,3.78
26,MGLS,5.14

row,Variant,enrichment ratio
1,PKIA,≤ 0.25
2,NPEC,≤ 0.25
3,DYPI,≤ 0.25
4,HHAA,≤ 0.25
5,VYEG,≤ 0.25
6,GTRK,≤ 0.25
7,AKAK,≤ 0.25
8,DHNF,≤ 0.25
9,WHAF,≤ 0.25
10,SGQH,11.9
11,SGVS,13
12,SGGD,≤ 0.25
13,SGPN,≤ 0.25
14,SGKH,≤ 0.25
15,SGQN,≤ 0.25
16,SGVA,19
17,TGVN,5.82
18,SGVG,5.22
19,SGWI,2.76
20,SGVK,≤ 0.25
21,SGVN,16.8
